Screening results: PubChem, Sanford-Burnham Center for Chemical Genomics
tim10-1 inh – growth inhibitors of tim10-1 mutant yeast; inhibition, % at 20 µM; 2.2% of 330,000 active; S. cerevisiae tim10-1 ts strain growth, BacTiter-Glo, 24 h;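 active = inhibition of at least 40%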;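 note: mutant grown at 25 °C; 0% = DMSO wells with yeast and 100% = wells holding no yeast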
tim23-1 inh – growth inhibitors of tim23-1 mutant yeast. S. cerevisiae tim23-1 growth, BacTiter-Glo luminescence, 24 h. 1.3% of 330,000 active. inhibition, % at 20 µM;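 active = growth inhibition of the mutant yeast at or above 50%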;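 note: temperature-sensitive mutant grown at 25 °C; plate controls were DMSO-treated mutant yeast for no effect and medium wells lacking yeast for full effect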
MPTP block – inhibitors of mitochondrial permeability transition pore. isolated mouse mitochondria, Ca2+ swelling absorbance, 30 min. inhibition, % at 10 µM. 1.4% of 360,000 active. AID 602449;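 active = inhibition of 50% or more, scaled per plate between neutral and stimulator controls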;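 note: 0% = DMSO wells given calcium and 100% = 1 mM EGTA wells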
Mdm2-MdmX inh – inhibitors of human Mdm2/MdmX interaction; 3% of 330,000 active; inhibition, % at 8 µM; O15151+Q00987; AID 485346; SaOS-2 split-luciferase Mdm2/MdmX complementation, luminescence;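 active = inhibition of at least 50% at 8 µM in the primary screen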
TIM10 inh – TIM10 yeast growth inhibition. S. cerevisiae TIM10 strain growth, BacTiter-Glo luminescence, 24 h. inhibition, % at 10 µM. 1.4% of 330,000 active. AID 463195;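 active = inhibition of 40% or more at the single tested concentration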;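 note: wild-type TIM10 isogenic control strain grown at permissive 25 °C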
tim10-1 confirm – tim10-1 yeast growth inhibition, confirmed | shares compounds with tim10-1 inh | S. cerevisiae tim10-1 ts strain growth, BacTiter-Glo, 24 h | inhibition, % at 20 µM | 56% of 7,400 active | AID 463213;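 active = inhibition of yeast growth at or above a set limit in either of two repeat tests at 20 µM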;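 note: tim10-1 mutant grown at permissive 25 °C to find synthetic lethal compounds; 0% = DMSO yeast wells and 100% = medium wells without yeast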
TIM10 conf – TIM10 yeast growth inhibition, confirmed; 63% of 4,600 active; S. cerevisiae tim10 strain growth, BacTiter-Glo luminescence, 24 h; inhibition, % at 10 µM; AID 463215; shares compounds with TIM10 inh;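 active = inhibition of yeast growth at or above a set limit in either of two replicates at 10 µM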;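 note: this counterscreen used the strain with wild-type TIM10; 0% = yeast with DMSO and 100% = medium wells lacking yeast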
tim23-1 conf – tim23-1 yeast growth inhibition, confirmed; inhibition, % at 20 µM; S. cerevisiae tim23-1 growth, BacTiter-Glo luminescence, 24 h; shares compounds with tim23-1 inh; 83% of 4,400 active;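 active = inhibition above about 39% in either of two replicate wells at 20 µM, limit read from the data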;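 note: temperature-sensitive tim23-1 mutant grown at 25 °C; 0% = DMSO wells with yeast and 100% = medium wells without yeast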
Mdm2 MdmX conf – confirmation of human Mdm2/MdmX interaction inhibitors; shares compounds with Mdm2-MdmX inh; Mdm2-MdmX binding, luminescent assay; inhibition, % at 8 µM; 55% of 10,000 active; AID 489028; in the data active = inhibition above about 40%
FLuc counter – inhibits full-length luciferase, flagging false Mdm2/MdmX hits | 77% of 6,200 active | SaOS-2 full-length luciferase counterscreen, luminescence | shares compounds with Mdm2-MdmX inh | inhibition, % at 8 µM;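 active = mean inhibition at 8 µM reaching about 37%, which flags the compound as non-specific, limit read from the data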;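 note: p53-null SaOS-2 cells with luciferase driven by a doxycycline-inducible promoter; compound on cells about two nights before reading with doxycycline added after day one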
MPTP counter – membrane potential counter-screen of mitochondrial pore inhibitors; shares compounds with MPTP block; isolated mitochondria, Rhodamine 123 fluorescence; inhibition, % at 10 µM; 78% of 5,000 active; AID 624504; in the data active = inhibition above about 22%;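 note: 0% = DMSO vehicle and 100% = positive control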
An asterisk follows results filed as active; . = not tested or not shown. The list is not random: actives were taken first. Their share in the collection is about 6.3%.

SMILES	tim10-1 inh	tim23-1 inh	MPTP block	Mdm2-MdmX inh	TIM10 inh	tim10-1 confirm	TIM10 conf	MPTP counter	others
CC(=O)N(\C=C/C=C/C=C1\Sc2ccccc2C1=O)c1ccccc1	41*	29	62*	81*	33	46*	.	62*	Mdm2 MdmX conf=15
CN=c1c([N+](=O)[O-])nn(-c2ccc3c(c2)OCCO3)n1O	-4	19	1	16	15	.	.	.
O=C(C[C@H]1CC[C@H](NC(=O)Nc2ccccc2F)[C@@H](CO)O1)NCc1ccc(-c2ccccc2)cc1	.	.	-1	.	.	.	.	.
CCC(C)c1ccc(C(C)NC(=S)NCc2ccc(F)cc2)cc1 (stereo unspecified)	44*	49	60*	3	38	-11	.	94*
O=C(Nc1ccc(OCC(F)(F)C(F)F)c(C(F)(F)F)c1)c1ccc(Cl)cc1	53*	30	91*	92*	58*	35*	-10	84*	Mdm2 MdmX conf=85*;FLuc counter=34
FC(F)(F)c1cccc(NC(=S)Nc2cccc(NC(=S)Nc3cccc(C(F)(F)F)c3)n2)c1	53*	44	91*	49	48*	33*	32*	64*
CCOC(=O)[C@]12CCC=C1N(Cc1cccc3ccccc13)C(=O)[C@H](CC(=O)NCCc1ccccc1OC)C2	.	.	-4	.	.	.	.	.
O=C(O)c1cc(NC(=O)c2ccc(Cl)c([N+](=O)[O-])c2)cc(C(=O)O)c1	-9	0	0	-8	7	.	.	.
Cc1csc(=O)n1CCC(=O)OCC(=O)NCc1ccccc1	.	.	0	.	.	.	.	.
CN(CC(=O)Nc1ccc(Cl)c(C(F)(F)F)c1)C(=O)C1CCCO1 (stereo unspecified)	-9	4	1	-8	0	.	.	.
Cc1ccc(C(=O)c2no[n+]([O-])c2C(=O)c2ccc(C)cc2)cc1	44*	47	-2	51*	1	60*	.	.	Mdm2 MdmX conf=9
COc1cccc(CN(CCC(=O)O)Cc2cccc(OC)c2)c1	.	.	0	.	.	.	.	.
CCCCCCCCCCCCCCCC[n+]1cccc2ccccc21	98*	96*	76*	96*	89*	98*	-24	102*	tim23-1 conf=97*;Mdm2 MdmX conf=100*;FLuc counter=4
N#CCSc1ccccc1NC(=O)CN1C(=O)C(=O)N(Cc2ccccc2)C1=O	-10	-6	1	6	-7	.	.	.
COc1cccc(NC(=O)Nc2ccc(C(C)(C)C)cc2)c1	57*	58*	79*	-43	49*	46*	60*	81*	tim23-1 conf=75*
CCOC(=O)[C@]12CCCC=C1N(CCC1=CCCCC1)C(=O)[C@H](CC(=O)N1CCN(C(=O)C3CC3)CC1)C2	.	.	0	.	.	.	.	.
O=C(Nc1cc(Cl)cc(Cl)c1)c1cccc(OC(F)F)c1	79*	85*	96*	16	68*	79*	66*	96*	tim23-1 conf=72*
O=C(Sc1cccc2cccnc12)c1ccc(F)cc1	76*	80*	.	93*	55*	67*	58*	.	tim23-1 conf=71*;Mdm2 MdmX conf=95*;FLuc counter=15
CCCCC(CC)C(=O)Nc1ncc([N+](=O)[O-])s1 (stereo unspecified)	61*	45	98*	38	49*	62*	24	100*
O=C(Nc1cccc([N+](=O)[O-])c1)NC1CCCCCCC1	43*	44	80*	-43	44*	36*	42*	95*
COc1ccc(OC)c(S(=O)(=O)NC(=O)C2(C)CCN2C(=O)Cc2ccccc2)c1 (stereo unspecified)	.	.	-2	.	.	.	.	.
O=C(/C=C/c1cccc(C(F)(F)F)c1)Nc1cccc(C(F)(F)F)c1	55*	72*	87*	91*	58*	56*	53*	85*	tim23-1 conf=69*;Mdm2 MdmX conf=31;FLuc counter=57*
CCc1ccc(OCC(=O)OCC(=O)c2ccc3c(c2)NC(=O)CO3)cc1	-3	17	-2	-5	8	.	.	.
O=C(Nc1ccc(Br)c(C(F)(F)F)c1)c1ccccc1	58*	73*	100*	-11	68*	50*	3	89*	tim23-1 conf=78*
Cc1ccccc1-c1cnc(C(O)c2cccc(C)c2C)[nH]1 (stereo unspecified)	.	.	-1	.	.	.	.	.
SMILES	tim10-1 inh	tim23-1 inh	MPTP block	Mdm2-MdmX inh	TIM10 inh	tim10-1 confirm	TIM10 conf	MPTP counter	others
O=C(CN1CCN(S(=O)(=O)c2ccc(Br)cc2)CC1)N/N=C/c1ccc(Cl)c([N+](=O)[O-])c1	10	40	-1	30	6	.	.	.
O=C(N/N=C/c1ccc(O)c(O)c1)c1cccc(S(=O)(=O)N2CCCCC2)c1	10	8	-2	-3	4	.	.	.
CCOC(=O)C1(C)CCCN(C(=O)c2ccc(OC)cc2)C1 (stereo unspecified)	.	.	0	.	.	.	.	.
COc1ccc(C(=O)N2CCCC(c3cc(C(=O)Nc4ccccc4)no3)C2)cc1 (stereo unspecified)	.	.	1	.	.	.	.	.
CCCCCCCCCn1c2c(c(=N)c3c1CCC3)CCCC2	52*	80*	104*	98*	51*	56*	46*	101*	tim23-1 conf=83*;Mdm2 MdmX conf=96*;FLuc counter=9
COc1ccc(NC(=O)c2ccc3nc[nH]c3c2)cc1	17	9	0	-37	6	.	.	.
CC1CCN(c2ccc(S(=O)(=O)N3CCC(C)CC3)cc2N)CC1	41*	38	69*	16	19	30	.	77*
COc1ccc(C(=O)O/N=C(\N)c2cccc(C)c2)cc1OC	51*	53*	1	96*	46*	52*	54*	.	tim23-1 conf=71*;Mdm2 MdmX conf=50*;FLuc counter=137*
CC(=O)NC(c1ccc(F)c(F)c1)c1nc(-c2cnn(C)c2)cs1 (stereo unspecified)	.	.	1	.	.	.	.	.
CC(C)C[C@H]1CN(CCCC[C@@H]2CNC(=O)C(=O)N2Cc2ccccc2)C(=O)C(=O)N1Cc1ccccc1	.	.	0	.	.	.	.	.
Cc1ccc(Cl)cc1NC1=C/C(=N\S(=O)(=O)c2cccs2)c2ccccc2C1=O	71*	52*	13	81*	74*	66*	69*	.	tim23-1 conf=65*;Mdm2 MdmX conf=100*;FLuc counter=52*
CCOc1cc(CNc2ccc(N3CCOCC3)cc2)cc(Br)c1OCC	21	28	17	-4	15	.	.	.
Cc1[nH]n(-c2ccc([N+](=O)[O-])cc2)c(=O)c1C=NCCc1ccc(S(N)(=O)=O)cc1	25	18	0	-31	-2	.	.	.
Cc1ccc2sc(N(CCCN(C)C)C(=O)c3ccc(S(=O)(=O)N(C)Cc4ccccc4)cc3)nc2c1C	54*	12	71*	100*	29	12	.	-10	Mdm2 MdmX conf=49*;FLuc counter=46*
Cc1ccc(CSC2=Nc3ccccc3C3=NC(=O)CN23)cc1	-35	36	0	-16	14	.	.	.
CC(C)C(C(=O)NCc1ccccc1)N1CCN(c2ccccc2F)CC1 (stereo unspecified)	.	.	-2	.	.	.	.	.
CN(C)CCCN1c2ccccc2CCc2ccc(Cl)cc21	53*	22	80*	38	17	32*	.	-15
COc1ccccc1/C=N\Nc1cn[nH]c(=O)c1Cl	18	-7	0	28	0	.	.	.
O=C(Nc1ccc(Br)c(C(F)(F)F)c1)c1ccc(C(F)(F)F)cc1	45*	81*	83*	96*	72*	48*	81*	87*	tim23-1 conf=5;Mdm2 MdmX conf=59*;FLuc counter=29
